Assay results: PubChem BioAssay
Active and inactive are the calls of the source.

Experiments:
[1] = test system: PRMT1 (protein arginine N-methyltransferase 1); assay: small molecules binding arginine methyltransferase PRMT1 – biochemical, small-molecule microarray, 635 nm fluorescence, primary screen (AID 1088); details: higher = more signal;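 note: binding of Prmt1 protein to compounds spotted on small-molecule microarray slides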
[2] = growth effects on S. cerevisiae YJM789 – YJM789 clinical isolate, OD600, 24 h, basal, primary screen (AID 1089); details: higher = more signal, called active from +8 up or from −8 down;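 note: growth of clinical yeast isolate S. cerevisiae YJM 789 seeded 1000 cells per well; test concentration not given here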
[3] = S. pombe growth modifiers, basal conditions – strain 972, OD600, 24 h, no modulator, primary screen (AID 1090);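 note: basal condition with compound alone and no growth modifier present; test concentration not given here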; details: S. pombe 972 growth, higher = more signal, called active from +8 up or from −8 down
[4] = budding yeast growth modifiers under rapamycin – strain BY4716, OD600, 96 h, primary screen (AID 1091); note: test concentration not given here; details: S. cerevisiae BY4716 + rapamycin, higher = more signal, called active from +8 up or from −8 down
[5] = biological target: Torsin-1A-interacting protein 2 (Homo sapiens) (UniProt Q8NFQ8); assay: small molecules binding lysate-expressed LULL1 – cell lysate, human LULL1 lysate, 635/667 nm fluorescence, primary screen (AID 1092); details: small-molecule microarray, hLULL1 lysate binding, 635 nm fluorescence; higher = more signal;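 note: probe is lysate of COS7 cells overexpressing human LULL1; score merges per-feature 667 nm fluorescence with signal-to-noise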
[6] = optical density change of DRC41 E. coli – strain DRC41, OD650, 24 h, E. coli filamentation project, primary screen (AID 1093);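 note: MC1000 strain lacking acrAB efflux and sulA so SOS filamentation is blocked; test concentration not given here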; details: E. coli DRC41 growth, higher = more signal, called active from +8 up or from −8 down
[7] = probe aLefty2 binding to arrayed compounds – biochemical, biotinylated probe, 635/667 nm fluorescence, primary screen (AID 1094); details: small-molecule microarray, higher = more signal;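 note: score merges spot fluorescence near 667 nm with spot signal-to-noise ratio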
[8] = test system: Noggin (protein binding on small-molecule microarray); assay: small molecules binding Noggin protein – biochemical, 635/667 nm fluorescence, primary screen (AID 1095); details: 635 nm fluorescence, higher = more signal;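 note: score merges 667 nm feature fluorescence with signal to noise over triplicate slides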
[9] = biological target: Neurogenic locus notch homolog protein 3 (Homo sapiens) (UniProt Q9UM47); assay: small molecules binding NOTCH3 protein – biochemical, 635/667 nm fluorescence, primary screen (AID 1096); details: small-molecule microarray, 635 nm fluorescence, higher = more signal
[10] = probe aEGFR binding to arrayed compounds – biochemical, biotinylated probe, 635/667 nm fluorescence, primary screen (AID 1097); details: small-molecule microarray, higher = more signal;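 note: probe is a biotinylated anti-EGFR antibody binding compounds printed on slides; score combines fluorescence near 667 nm and signal to noise of each spot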
[11] = test system: Plasmodium falciparum Sir2 (PF13_0152, Sir2A); assay: Plasmodium falciparum Sir2A binding compounds – biochemical, small-molecule microarray, 635 nm fluorescence, primary screen (AID 1098); details: fluorescence 635 nm, higher = more signal;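 note: score merges spot fluorescence intensity with its signal-to-noise ratio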
[12] = probe aDKK1 binding to arrayed compounds – biochemical, biotinylated probe, 635/667 nm fluorescence, primary screen (AID 1099); details: small-molecule microarray, higher = more signal;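 note: score merges 667nm spot fluorescence with signal to noise across triplicate slides; reference of the scale not given here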
[13] = probe aCHRDL2 binding to arrayed compounds – biochemical, biotinylated probe, 635/667 nm fluorescence, primary screen (AID 1100); details: small-molecule microarray, higher = more signal
[14] = change in splice reporter luminescence, either direction, cell-based, HEK293, spliceosome inhibition project, primary screen (AID 1101); details: HEK293 splicing luciferase reporter, 24 h, higher = more signal, called active from +8 up or from −8 down;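 note: HEK293 cells carrying a splicing-competent luciferase reporter gene; test concentration not given here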
[15] = biological target: Fibroblast growth factor 10 (Homo sapiens) (UniProt O15520); assay: compounds binding fibroblast growth factor 10 – biochemical, small-molecule microarray, 635 nm fluorescence, primary screen (AID 1102); details: FGF10 binding, fluorescence 635 nm, higher = more signal
[16] = test system: glycogen synthase kinase-3 (GSK3A per assay name; protocol says GSK3B); assay: compounds binding glycogen synthase kinase-3 – biochemical, small-molecule microarray, 635 nm fluorescence, GSK3A, primary screen (AID 1103); details: fluorescence 635 nm, higher = more signal; note: the record names both GSK3A and GSK3B
[17] = biological target: Epidermal growth factor receptor (Homo sapiens) (UniProt P00533); assay: compounds binding epidermal growth factor receptor – biochemical, small-molecule microarray, 635 nm fluorescence, primary screen (AID 1104); details: EGFR binding, higher = more signal;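 note: score merges 667 nm emission intensity with spot signal to noise over triplicate slides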
[18] = biological target: Follistatin-related protein 3 (Homo sapiens) (UniProt O95633); assay: compounds binding follistatin-related protein 3 – biochemical, small-molecule microarray, 635 nm fluorescence, primary screen (AID 1105); details: FSTL3 binding, higher = more signal;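 note: score merges emission near 667 nm and signal to noise per printed spot across three slides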
[19] = biological target: Dickkopf-related protein 1 (Homo sapiens) (UniProt O94907); assay: small molecules binding DKK1 protein – biochemical, small-molecule microarray, 635 nm fluorescence scan, primary screen (AID 1106); details: higher = more signal;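 note: score merges emission near 667 nm with signal to noise over three replicate slides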
[20] = test system: Inhibin beta A chain (activin A); assay: small molecules binding activin A – biochemical, small-molecule microarray, 635 nm fluorescence scan, primary screen (AID 1107); details: INHBA, higher = more signal;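 note: mouse activin A protein probed at 4.33 µg/mL on printed slides; score merges bound-protein fluorescence near 667 nm with spot signal-to-noise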

Fibroblast growth factor 10 (Homo sapiens), sequence (O15520 whole entry, looked up): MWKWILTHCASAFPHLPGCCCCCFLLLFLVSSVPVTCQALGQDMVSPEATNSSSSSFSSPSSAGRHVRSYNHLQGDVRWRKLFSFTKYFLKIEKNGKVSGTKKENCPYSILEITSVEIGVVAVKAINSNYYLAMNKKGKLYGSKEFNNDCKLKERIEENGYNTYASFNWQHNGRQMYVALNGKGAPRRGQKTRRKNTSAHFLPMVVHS
Epidermal growth factor receptor (Homo sapiens), sequence (P00533 whole entry, looked up): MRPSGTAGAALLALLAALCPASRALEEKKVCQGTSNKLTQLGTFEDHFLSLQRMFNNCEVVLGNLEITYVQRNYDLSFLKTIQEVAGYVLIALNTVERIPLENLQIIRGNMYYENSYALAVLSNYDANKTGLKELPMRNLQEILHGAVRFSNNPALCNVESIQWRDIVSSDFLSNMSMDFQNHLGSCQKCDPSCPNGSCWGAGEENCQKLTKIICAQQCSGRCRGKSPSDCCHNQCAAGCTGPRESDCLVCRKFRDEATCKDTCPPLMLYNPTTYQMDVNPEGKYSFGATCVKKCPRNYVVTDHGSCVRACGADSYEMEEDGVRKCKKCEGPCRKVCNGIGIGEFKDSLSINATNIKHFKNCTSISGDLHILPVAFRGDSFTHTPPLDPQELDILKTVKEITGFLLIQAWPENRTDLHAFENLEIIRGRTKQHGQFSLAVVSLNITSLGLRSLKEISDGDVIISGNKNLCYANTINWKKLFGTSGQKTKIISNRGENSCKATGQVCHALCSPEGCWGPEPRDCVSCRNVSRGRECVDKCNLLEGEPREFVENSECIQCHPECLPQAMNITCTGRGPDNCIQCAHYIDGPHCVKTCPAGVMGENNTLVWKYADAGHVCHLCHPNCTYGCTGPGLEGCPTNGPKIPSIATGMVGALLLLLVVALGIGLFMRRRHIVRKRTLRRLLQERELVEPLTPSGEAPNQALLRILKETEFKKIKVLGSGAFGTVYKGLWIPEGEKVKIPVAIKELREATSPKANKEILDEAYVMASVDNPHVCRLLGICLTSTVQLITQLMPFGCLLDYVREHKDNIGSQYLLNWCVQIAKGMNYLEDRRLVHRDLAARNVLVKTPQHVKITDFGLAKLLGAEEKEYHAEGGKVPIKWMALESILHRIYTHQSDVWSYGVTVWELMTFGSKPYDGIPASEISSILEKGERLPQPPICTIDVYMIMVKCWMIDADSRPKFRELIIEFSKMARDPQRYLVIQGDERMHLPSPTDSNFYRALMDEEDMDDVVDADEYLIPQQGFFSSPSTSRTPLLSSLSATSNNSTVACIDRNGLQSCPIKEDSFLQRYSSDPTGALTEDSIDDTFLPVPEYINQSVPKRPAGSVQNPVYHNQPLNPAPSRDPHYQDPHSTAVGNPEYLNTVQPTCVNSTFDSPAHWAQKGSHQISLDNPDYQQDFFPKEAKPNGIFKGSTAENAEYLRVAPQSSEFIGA
Follistatin-related protein 3 (Homo sapiens), sequence (O95633 whole entry, looked up): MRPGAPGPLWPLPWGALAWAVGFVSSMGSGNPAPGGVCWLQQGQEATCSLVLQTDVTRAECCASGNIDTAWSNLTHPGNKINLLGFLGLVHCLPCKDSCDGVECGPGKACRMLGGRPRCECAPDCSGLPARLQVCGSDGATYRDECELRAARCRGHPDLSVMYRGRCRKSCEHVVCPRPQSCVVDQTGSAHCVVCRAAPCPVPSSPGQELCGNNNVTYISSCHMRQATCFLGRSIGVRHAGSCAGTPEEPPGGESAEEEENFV
Dickkopf-related protein 1 (Homo sapiens), sequence (O94907 whole entry, looked up): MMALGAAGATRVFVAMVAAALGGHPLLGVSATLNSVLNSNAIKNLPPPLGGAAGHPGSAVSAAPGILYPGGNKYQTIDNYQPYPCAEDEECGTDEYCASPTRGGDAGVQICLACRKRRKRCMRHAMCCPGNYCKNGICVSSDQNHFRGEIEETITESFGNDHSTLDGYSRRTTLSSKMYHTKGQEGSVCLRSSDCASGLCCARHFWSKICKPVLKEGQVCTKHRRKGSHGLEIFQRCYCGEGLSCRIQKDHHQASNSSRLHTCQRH
Neurogenic locus notch homolog protein 3 (Homo sapiens), sequence (Q9UM47 whole entry, looked up): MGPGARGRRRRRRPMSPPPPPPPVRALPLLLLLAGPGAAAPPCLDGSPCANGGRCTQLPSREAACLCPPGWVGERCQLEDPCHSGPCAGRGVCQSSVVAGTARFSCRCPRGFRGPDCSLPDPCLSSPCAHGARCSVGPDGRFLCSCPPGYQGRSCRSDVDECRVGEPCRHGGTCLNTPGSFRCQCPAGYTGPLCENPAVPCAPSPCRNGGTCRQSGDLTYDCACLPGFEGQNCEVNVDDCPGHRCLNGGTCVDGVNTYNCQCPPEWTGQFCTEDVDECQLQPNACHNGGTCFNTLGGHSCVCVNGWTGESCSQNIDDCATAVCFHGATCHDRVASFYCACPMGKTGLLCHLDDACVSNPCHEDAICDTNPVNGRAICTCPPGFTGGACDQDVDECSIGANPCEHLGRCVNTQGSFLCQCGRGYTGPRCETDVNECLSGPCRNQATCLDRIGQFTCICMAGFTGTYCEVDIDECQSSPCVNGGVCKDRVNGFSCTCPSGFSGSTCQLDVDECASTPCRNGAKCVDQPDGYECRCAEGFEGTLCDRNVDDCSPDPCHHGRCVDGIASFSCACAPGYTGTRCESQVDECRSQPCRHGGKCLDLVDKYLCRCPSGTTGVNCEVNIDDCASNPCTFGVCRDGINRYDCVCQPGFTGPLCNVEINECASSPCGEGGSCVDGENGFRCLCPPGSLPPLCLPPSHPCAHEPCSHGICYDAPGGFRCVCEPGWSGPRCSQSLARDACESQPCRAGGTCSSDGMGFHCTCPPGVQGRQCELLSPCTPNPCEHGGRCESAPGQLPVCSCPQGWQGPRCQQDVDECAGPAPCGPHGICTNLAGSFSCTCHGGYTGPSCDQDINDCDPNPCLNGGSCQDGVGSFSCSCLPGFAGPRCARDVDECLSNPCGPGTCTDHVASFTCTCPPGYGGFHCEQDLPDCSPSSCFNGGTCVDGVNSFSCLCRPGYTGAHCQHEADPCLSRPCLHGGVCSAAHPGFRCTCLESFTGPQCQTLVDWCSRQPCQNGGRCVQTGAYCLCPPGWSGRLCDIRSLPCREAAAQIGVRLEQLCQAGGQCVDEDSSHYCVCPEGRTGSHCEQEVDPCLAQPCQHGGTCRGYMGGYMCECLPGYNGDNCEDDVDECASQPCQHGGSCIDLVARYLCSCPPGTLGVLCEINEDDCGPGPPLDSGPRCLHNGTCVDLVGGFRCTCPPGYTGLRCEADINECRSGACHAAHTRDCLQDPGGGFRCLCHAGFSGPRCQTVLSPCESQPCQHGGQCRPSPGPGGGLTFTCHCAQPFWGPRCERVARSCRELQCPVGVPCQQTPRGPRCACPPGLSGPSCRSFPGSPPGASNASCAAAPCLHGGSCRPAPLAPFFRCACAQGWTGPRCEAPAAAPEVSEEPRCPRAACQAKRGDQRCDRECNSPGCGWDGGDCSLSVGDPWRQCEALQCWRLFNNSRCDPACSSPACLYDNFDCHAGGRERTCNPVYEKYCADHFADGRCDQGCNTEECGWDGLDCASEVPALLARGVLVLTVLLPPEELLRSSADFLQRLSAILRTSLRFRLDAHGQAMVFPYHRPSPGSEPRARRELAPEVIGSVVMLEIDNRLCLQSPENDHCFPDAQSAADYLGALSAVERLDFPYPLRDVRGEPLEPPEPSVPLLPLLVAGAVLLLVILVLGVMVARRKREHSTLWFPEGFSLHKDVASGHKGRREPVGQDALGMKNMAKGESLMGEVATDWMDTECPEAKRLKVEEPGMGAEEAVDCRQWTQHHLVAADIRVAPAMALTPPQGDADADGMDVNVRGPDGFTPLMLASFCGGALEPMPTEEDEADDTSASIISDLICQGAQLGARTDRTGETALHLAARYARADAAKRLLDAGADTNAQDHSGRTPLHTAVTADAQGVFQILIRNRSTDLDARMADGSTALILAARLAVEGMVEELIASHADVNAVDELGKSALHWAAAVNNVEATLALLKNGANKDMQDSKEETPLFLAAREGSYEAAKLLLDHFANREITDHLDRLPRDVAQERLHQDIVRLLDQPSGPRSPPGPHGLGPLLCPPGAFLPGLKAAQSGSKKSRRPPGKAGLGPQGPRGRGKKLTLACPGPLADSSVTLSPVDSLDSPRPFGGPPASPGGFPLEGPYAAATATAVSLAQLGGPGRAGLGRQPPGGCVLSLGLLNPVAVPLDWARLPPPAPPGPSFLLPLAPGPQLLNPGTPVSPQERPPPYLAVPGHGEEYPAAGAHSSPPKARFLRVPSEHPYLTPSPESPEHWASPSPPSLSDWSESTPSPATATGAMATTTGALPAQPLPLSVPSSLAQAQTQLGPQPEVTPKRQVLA
Torsin-1A-interacting protein 2 (Homo sapiens), sequence (Q8NFQ8 whole entry, looked up): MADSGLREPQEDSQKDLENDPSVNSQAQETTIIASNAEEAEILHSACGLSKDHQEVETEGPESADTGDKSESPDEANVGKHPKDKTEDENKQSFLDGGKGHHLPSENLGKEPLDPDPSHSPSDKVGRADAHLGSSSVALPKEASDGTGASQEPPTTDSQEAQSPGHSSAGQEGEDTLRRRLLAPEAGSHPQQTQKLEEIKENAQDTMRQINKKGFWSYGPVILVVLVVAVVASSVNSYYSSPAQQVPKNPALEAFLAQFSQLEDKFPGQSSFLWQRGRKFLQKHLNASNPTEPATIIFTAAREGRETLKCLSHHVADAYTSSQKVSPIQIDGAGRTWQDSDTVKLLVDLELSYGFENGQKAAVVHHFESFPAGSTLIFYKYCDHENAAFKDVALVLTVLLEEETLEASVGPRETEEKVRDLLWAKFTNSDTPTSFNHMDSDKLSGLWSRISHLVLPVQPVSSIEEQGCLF

Structure (SMILES)	composite z-score [1]	z-score [2]	z-score [3]	z-score [4]	composite z-score [5]	z-score [6]	composite z-score [7]	composite z-score [8]	composite z-score [9]	composite z-score [10]	composite z-score [11]	composite z-score [12]	composite z-score [13]	z-score [14]	composite z-score [15]	composite z-score [16]	composite z-score [17]	composite z-score [18]	composite z-score [19]	composite z-score [20]
CC(C)C(CO)N1C(=O)[C@@H]2C3C(=O)OCCC/C=C\[C@H]3OC23C=CCN(c2ccc4ccccc4c2)C(=O)[C@@H]13 (stereo not given in full)	-0.403	-0.25 (inactive)	-1.45 (inactive)	-0.0641 (inactive)	1.34	-0.395 (inactive)	-0.0928	-0.469	0.121	-0.203	0.552	-0.167	0.375	-0.298 (inactive)	0.0329	-1.01	-1.2	-0.602	-0.4	0.791
NCCCCCCNC(=O)[C@@H]1C[C@@H]2C(=O)N[C@@H](CCCCN)C(=O)N2[C@@H]1c1ccc(O)cc1	1.44	-0.171 (inactive)	0.142 (inactive)	-1.38 (inactive)	2.47	0.445 (inactive)	0.362	0.367	0.549	0.217	1.32	0.13	0.462	-1.48 (inactive)	0.523	0.456	0.456	0.27	1.16	0.899
COCCOC(=O)N1C(=O)[C@@]2(c3ccccc31)[C@H](c1ccc(O)cc1)N1[C@H](c3ccccc3)[C@H](c3ccccc3)OC(=O)[C@H]1[C@@H]2C(=O)N1CCN(c2ncccn2)CC1	1.55	0.42 (inactive)	1.17 (inactive)	1.84 (inactive)	2.78	1.05 (inactive)	0.0669	1.13	0.855	0.0334	1.45	0.0484	0.419	-0.225 (inactive)	1.04	1.11	0.194	0.466	0.259	0.922
COc1ccc(CCNC(=O)[C@@H]2c3ccccc3C(=O)N(C3CCCCC3)[C@H]2c2ccc(CO)cc2)cc1	0.399	-0.395 (inactive)	-0.838 (inactive)	0.584 (inactive)	3.07	-1.14 (inactive)	-0.0671	-0.282	0.366	-0.0972	1.35	0.0099	0.692	0.43 (inactive)	0.542	0.32	-0.227	0.0696	-0.487	0.177
CN(C)c1ccc(C(O)C2C=CC3C(=O)NC(=O)C3N2Nc2ccccn2)cc1 (stereo not given)	0.757	-0.0671 (inactive)	0.716 (inactive)	0.504 (inactive)	1.31	-1.26 (inactive)	-0.118	0.438	1	0.107	1.15	0.206	0.201	0.936 (inactive)	0.79	0.464	0.729	1.45	1.3	0.921
CC(C)[Si]1(C(C)C)OCc2cc(-c3ccc(-c4ccc(Cl)c(Cl)c4)o3)nc(-c3ccccc3)c21	-0.715	0.0932 (inactive)	-1.39 (inactive)	0.265 (inactive)	-1.75	-0.184 (inactive)	-0.0803	-0.401	-0.444	-0.316	1.33	-0.0755	0.724	0.14 (inactive)	-1.08	-1.22	-1.84	-1.04	-1.32	1.05
COc1cc(OC)c(C(O)C2C=CC3C(=O)N(Cc4ccccc4)C(=O)C3N2n2cnnc2)cc1Br (stereo not given)	1.11	-1.92 (inactive)	-1.73 (inactive)	0.027 (inactive)	2.89	-1.21 (inactive)	0.0208	0.404	1.07	-0.0343	1.36	0.287	0.373	-1.21 (inactive)	1.05	1.26	-0.496	0.777	-1.05	-0.769
C=CCNC(=O)[C@@H]1[C@H]2C(=O)O[C@H](c3ccccc3)[C@H](c3ccccc3)N2[C@H](c2ccccc2OCCO)[C@@]12C(=O)Nc1ccc(C#CCCO)cc12	1.55	1.31 (inactive)	-1.46 (inactive)	3.43 (inactive)	2.3	-0.372 (inactive)	-0.106	1.23	0.686	-0.165	0.124	-0.332	0.178	-1.06 (inactive)	0.95	0.773	0.954	1.04	1.49	0.65
C=C(COC)C(=O)CC[C@@H](OC(C)=O)c1cccc(OCCO)c1	-0.352	1.01 (inactive)	-0.953 (inactive)	0.962 (inactive)	-0.329	0.302 (inactive)	-0.116	-0.0606	-0.132	-0.211	0.114	-0.0524	0.225	1.32 (inactive)	1.38	-0.911	-0.934	-0.303	0.227	1.01
COCCOC(=O)N1C(=O)[C@@]2(c3cc(C#CC4=CCCCC4)ccc31)[C@H](c1ccccc1OCCO)N1[C@H](c3ccccc3)[C@H](c3ccccc3)OC(=O)[C@H]1[C@@H]2C(=O)N1CCN(c2ncccn2)CC1	1.57	0.218 (inactive)	-0.377 (inactive)	2.44 (inactive)	0.456	1.05 (inactive)	-0.142	0.729	1.12	-0.067	0.749	-0.149	-0.513	-1.46 (inactive)	0.751	1.28	0.502	1.06	0.489	0.333
